In the library only some 1.1% were active in any assay of this set; here they are far more common.
AGP1 TOR yeast = modulators of AGP1-GFP expression in yeast TOR pathway, primary screen, cell-based, multiplex flow cytometry, S. cerevisiae, MLPCN library. 3 h; GFP as percent of DMSO wells. GFP response vs DMSO, % at 10 µM. 320,000 compounds, 0.02% hits;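 active = GFP response relative to DMSO above a set limit, near screen average plus 3 SD, cut at about 150% in these data; inconclusive = fewer than 70 cells counted for the yeast strain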;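 note: median GFP channel fluorescence of the gated AGP1 strain per well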
RPL19A TOR yeast = RPL19A-GFP expression modulators in yeast, primary screen, cell-based, S. cerevisiae, multiplex flow cytometry, MLPCN; percent response vs DMSO, % at 10 µM; AID 2025, 2009; S. cerevisiae RPL19A-GFP strain, 3 h; hits give low values; 330,000 compounds, 0.3% hits;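 active = percent response vs DMSO below 50%; inconclusive = fewer than 70 events counted for the yeast strain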;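 note: median channel GFP fluorescence of the barcoded RPL19A-GFP strain; lower means less RPL19A-GFP as with rapamycin TOR inhibition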
LAP4 TOR yeast = modulators of LAP4-GFP expression in yeast, primary screen, S. cerevisiae, multiplex flow cytometry, MLPCN library; GFP response vs DMSO, % at 10 µM; 3 h; median GFP as percent of DMSO wells; AID 2023, 2009; 320,000 compounds, 0.34% hits;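 active = GFP response vs DMSO above a set limit, about the screen mean plus 3 SD, cut at about 150% in these data; inconclusive = under 70 cell events counted for the yeast strain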
MEP2-GFP yeast = modulators of MEP2-GFP levels in yeast, primary screen, S. cerevisiae, multiplex flow cytometry, MLPCN library; S. cerevisiae MEP2-GFP strain, 3 h; 100% = DMSO control level; GFP response vs DMSO, % at 10 µM; 330,000 compounds, 0.51% hits; AID 2016, 2009;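 active = GFP response versus DMSO above a set limit, roughly screen mean plus 3 SD, cut at about 180% in these data; inconclusive = fewer than 70 cells counted for a yeast strain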;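 note: median GFP fluorescence of the barcode-gated MEP2-GFP cells per well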
CIT2 TOR yeast = modulators of CIT2-GFP expression in yeast, primary screen, S. cerevisiae, GFP fusion, multiplex flow cytometry, MLPCN library | S. cerevisiae CIT2-GFP strain, 3 h; 100 means same as DMSO wells | GFP response vs DMSO, % at 10 µM | 320,000 compounds, 0.065% hits | AID 2029, 2009;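 active = GFP response relative to DMSO above a set limit, near the screen mean plus 3 SD, cut at about 150% in these data; inconclusive = Fewer than 70 cells measured for a yeast strain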;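 note: ratio of well median GFP fluorescence to mean of DMSO wells on the plate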
VLA-4 inh = inhibition in human VLA-4 binding assay, primary screen, VLA-4 allosteric modulator project, MLPCN library, flow cytometry, VLA-4 expressing cells | 330,000 compounds, 0.2% hits | ligand binding flow cytometry | inhibition, % (about 7 µM as worked out from the volumes in the protocol); in the data active = inhibition above about 50%
Target sequence (P13612 whole entry, looked up): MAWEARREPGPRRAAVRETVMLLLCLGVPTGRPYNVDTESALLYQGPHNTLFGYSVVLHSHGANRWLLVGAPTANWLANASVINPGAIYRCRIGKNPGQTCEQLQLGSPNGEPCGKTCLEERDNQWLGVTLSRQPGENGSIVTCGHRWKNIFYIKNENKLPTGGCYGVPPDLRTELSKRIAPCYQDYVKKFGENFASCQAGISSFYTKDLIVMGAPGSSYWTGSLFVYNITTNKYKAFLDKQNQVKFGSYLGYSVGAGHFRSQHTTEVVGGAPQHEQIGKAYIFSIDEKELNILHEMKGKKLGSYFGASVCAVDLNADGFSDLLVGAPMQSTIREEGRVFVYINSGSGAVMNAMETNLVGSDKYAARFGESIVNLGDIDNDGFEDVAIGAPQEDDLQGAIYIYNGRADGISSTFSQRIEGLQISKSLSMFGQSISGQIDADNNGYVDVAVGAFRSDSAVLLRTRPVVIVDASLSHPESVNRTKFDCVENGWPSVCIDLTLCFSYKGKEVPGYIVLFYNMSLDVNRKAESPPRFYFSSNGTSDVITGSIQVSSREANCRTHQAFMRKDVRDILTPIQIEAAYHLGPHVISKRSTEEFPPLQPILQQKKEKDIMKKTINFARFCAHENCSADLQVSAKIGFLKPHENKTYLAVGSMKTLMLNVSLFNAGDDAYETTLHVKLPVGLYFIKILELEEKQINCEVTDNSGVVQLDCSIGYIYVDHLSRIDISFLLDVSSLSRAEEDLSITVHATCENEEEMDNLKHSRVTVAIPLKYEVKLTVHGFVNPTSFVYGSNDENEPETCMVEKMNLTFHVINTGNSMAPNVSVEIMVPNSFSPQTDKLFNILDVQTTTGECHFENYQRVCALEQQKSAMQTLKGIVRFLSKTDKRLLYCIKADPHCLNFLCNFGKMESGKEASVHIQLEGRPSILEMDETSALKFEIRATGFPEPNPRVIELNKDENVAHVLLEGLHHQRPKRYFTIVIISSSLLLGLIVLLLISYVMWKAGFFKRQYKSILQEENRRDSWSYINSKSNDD
Hits are given with their value; 0 = inactive; ? = inconclusive; - = no result shown; [ ] = remark or other dose.

SMILES | AGP1 TOR yeast | RPL19A TOR yeast | LAP4 TOR yeast | MEP2-GFP yeast | CIT2 TOR yeast | VLA-4 inh
COC(=O)C(CC(C)C)NC(=O)CSc1nc(-c2ccccc2)c(C#N)c(=O)[nH]1 (stereo not drawn) | ? | 45[may fluoresce violet] | 0 | 228[may fluoresce violet] | ? | 0
O=C(CSc1cccc[n+]1[O-])CSc1cccc[n+]1[O-] | 0 | 0 | 159.1 | 0 | 0 | 0
C/C(CC(=O)Nc1ccc2c(c1)OCCO2)=N\NC(=O)COc1ccc(C)cc1Br | 0 | 0 | 0 | 0 | 0 | 0
Cc1ccc(C(=O)Oc2ccccc2N2C(=O)C3CCCCC3C2=O)cc1 (stereo not drawn) | ? | 16.6[may fluoresce violet] | 0 | 249.4[may fluoresce violet] | ? | 0
O=C(Nc1ccc2oc(-c3cccnc3)nc2c1)c1ccc(Br)o1 | 0 | 0 | 0 | 0 | 0 | 0
CC(C)(C)c1ccc(C(=O)CC(Sc2ccc(Cl)cc2)C(=O)O)cc1 (stereo not drawn) | 0 | 0 | 251 | 0 | 0 | 0
Cc1cc(C)nc(/N=C(\N)N2CCCCCC2)n1 | 0 | 0 | 0 | 175.9 | 0 | 0
COC(c1ccccc1)c1nc2ccccc2[nH]c1=O (stereo not drawn) | ? | 0 | 0 | 188[may fluoresce violet] | ? | 0
Cc1ccc(C)c(N2CCN(C(=O)c3ccc(Cn4c(=O)[nH]c5ccccc5c4=O)cc3)CC2)c1 | ? | 0 | 0 | 489[may fluoresce violet] | ? | 0
CCOc1cc(N2CCOCC2)c(OCC)cc1NC(=O)CSc1ncccc1C(=O)O | 0 | 0 | 0 | 0 | 0 | 0
Oc1ccc2oc3c(c2c1)CCCC3 | ? | 45.0[may fluoresce violet] | 0 | 350.2[may fluoresce violet] | ? | 0
COc1ccc(NC(=O)C2CCN(C(=O)c3cccs3)CC2)c(OC)c1 | 0 | 0 | 0 | 0 | 0 | 0
O=C1/C(=C\c2ccco2)SC(=S)N1C1CCS(=O)(=O)C1 (stereo not drawn) | 0 | 0 | 0 | 0 | 0 | 0
O=C(COc1ccccc1)Nc1ccc(S(=O)(=O)N2CCCCCC2)cc1 | 0 | 0 | 0 | 226[may fluoresce violet] | ? | 0
CC1CCC(NC(=O)CSc2nnnn2C)CC1 (stereo not drawn) | 0 | 0 | 0 | 0 | 0 | 0
Clc1ccc(-c2nnnn2-c2ccc(Cl)cc2)cc1 | 0 | 0 | 162.3 | 454.4 | 0 | 0
O=C(NCc1ccccn1)c1cccc(S(=O)(=O)Nc2ccccc2Cl)c1 | 0 | 0 | 0 | 0 | 0 | 0
COc1ccc(C)cc1NC(=O)CN1CCCC1c1ccc2c(c1)OCCCO2 (stereo not drawn) | 0 | 0 | 0 | 0 | 0 | 0
CCOC(=O)CC1COCCN1Cc1cn(C)nc1-c1ccccc1F (stereo not drawn) | ? | 17.4[may fluoresce violet] | 0 | 199.2[may fluoresce violet] | ? | 0
COc1cc(/C=N/NC(=O)C(=O)NCc2ccco2)ccc1O | 0 | 0 | 0 | 0 | 0 | 0
Cc1ccc2occ(/C=N/NC(=O)[C@@H](N)Cc3ccccc3)c(=O)c2c1 | 0 | 0 | 0 | 0 | 0 | 0
COc1ccc(C(=O)ON=C2CCN(c3ccc([N+](=O)[O-])cc3)CC2)cc1 | 0 | 0 | 150.3 | 0 | 0 | 0
CCOC(=O)C1=C(C)N=C2SC(C(=O)OC)=CC(=O)N2C1c1ccc(F)cc1 (stereo not drawn) | 0 | 0 | 190.1 | 0 | 0 | 0
N=c1c(C(=O)NCCN2CCOCC2)cc2c(=O)n3ccccc3nc2n1CCc1ccccc1 | ? | 13.6[may fluoresce violet] | 0 | 251.2[may fluoresce violet] | ? | 0
CCN(CC)CCn1c2ccccc2c2nc3ccc([N+](=O)[O-])cc3cc21 | - | 0 | - | 0 | - | 0
SMILES | AGP1 TOR yeast | RPL19A TOR yeast | LAP4 TOR yeast | MEP2-GFP yeast | CIT2 TOR yeast | VLA-4 inh
CC(=O)N/C(N)=N/c1nc2cc(C)ccc2o1 | ? | 18.8[may fluoresce violet] | 0 | ? | ? | 0
O=C(CNC1CCCCC1)Nc1ccc(S(=O)(=O)N2CCCCC2)cc1 | 0 | 0 | 0 | 0 | 0 | 0
CCn1cc(C(=O)N[C@@H](CCSC)C(=O)NCCOC)c(=O)c2cc3c(cc21)OCO3 | 0 | 0 | 0 | 0 | 0 | 0
COc1ccc(NC(=O)c2cc(Cl)ccc2NC(=O)c2ccco2)c(OC)c1 | ? | 39.6[may fluoresce violet] | 0 | 212.9[may fluoresce violet] | ? | 0
Cc1ccccc1-c1cc(C(=O)NCc2ccc3c(c2)OCO3)n(CC2CC(c3cccnc3)=NO2)n1 (stereo not drawn) | 0 | 0 | 0 | 0 | 0 | 0
O=C(c1ccccc1O)N1N=C(C(F)(F)F)CC1(O)c1ccc([N+](=O)[O-])cc1 (stereo not drawn) | 0 | 41[may fluoresce violet] | 0 | 517[may fluoresce violet] | ? | 0
O=C(O)c1ccc(N/N=C/c2ccc(-c3cc(Cl)ccc3Cl)o2)cc1 | 0 | 0 | 0 | 269.1[may fluoresce violet] | ? | 0
